PTK2B oligo ant = blocks oligomerization of human Pyk2 in cells. Q14289. Q293 cells, Pyk2 FERM NanoBiT luminescence; stronger effect = lower value. z-score (the deposit names both 25 µM and 10 µM). 99,000 tested, 0.83% active;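 active = Z-score of -3 or lower, scaled per plate to the spread of control and sample wells; inactive = z-score above -3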;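 also: negative z-score means lost luminescence so less FERM oligomerization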
CYP2C9 activ = CYP2C9 (human) activation; P11712; activation factor at 5 µM; 96,000 tested, 1.4% active; recombinant CYP2C9, luciferin-H conversion, luminescence; stronger effect = higher value; factor 1 = untreated enzyme, 0 = blocked;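 active = activation factor of 2 or more for CYP2C9 at a 5 µM dose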
CYP2C19 inh = human CYP2C19 inhibition. AID 778. P33261. inhibition, % at 5 µM. CYP2C19 Supersomes, luciferin-H EGE luminescence, 30 min. 96,000 tested, 21% active;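 active = CYP2C19 inhibition above a set limit at 5 µM in the primary screen, cut at about 50% in these data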
CYP2C19 activ = increases human CYP2C19 enzyme activity; P33261; activation factor at 5 µM; recombinant CYP2C19, luciferin-H EGE luminescence; stronger effect = higher value; 0 = fully inhibited enzyme, 1 = untreated enzyme; AID 1025; 96,000 tested, under 10 active;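 active = activation factor of at least 2 at 5 µM in the primary screen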
CYP2C9 inh = human CYP2C9 inhibition; CYP2C9 Supersomes, luciferin-H conversion, luminescence; P11712; 96,000 tested, 20% active; inhibition, % at 5 µM;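 active = blocking of liver enzyme CYP2C9 beyond about 50% at 5 µM, limit read from the data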
Cav32 inh = human Cav3.2 channel inhibition, primary screen; O95180; Cav3.2-expressing cells, Fluo-4 calcium fluorescence FDSS; stronger effect = lower value; B-score at 10 µM; 100,000 tested, 4% active; AID 449739;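 active = single-dose well whose peak fluorescence ratio is a statistical outlier from its plate by either plate-standardised score or position-corrected B-score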
Numbers stand for hits; - = inactive; . = no result given. Sampled rows, rich in hits. Any-hit rate of the full collection: about 27%.

SMILES | PTK2B oligo ant | CYP2C9 activ | CYP2C19 inh | CYP2C19 activ | CYP2C9 inh | Cav32 inh
O=C(CSc1ccc2nnc(-c3ccccn3)n2n1)NCC1CCCO1 (stereo not drawn) | . | - | - | - | - | -
CCN1C(=O)c2cccc3c(NS(=O)(=O)c4ccc(NC(C)=O)cc4)ccc1c23 | - | - | 99 | - | 86 | -
COc1ccc(Cc2nnc(-c3cccc(C)c3)o2)cc1OC | . | . | . | . | . | -
COC(=O)C1Sc2[nH]c(=O)sc2C(c2ccc(Cl)cc2)C1C(=O)OC (stereo not drawn) | . | - | 75 | - | 93 | .
Cc1cc(NC(=O)CCC(=O)N(CC(=O)NC2CCCC2)c2ccc3c(c2)OCCO3)no1 | - | - | - | - | - | -
COCCNS(=O)(=O)c1ccccc1 | - | - | - | - | - | -
Cc1ccc(CSC2=Nc3ccccc3C3=NC(CC(=O)NCc4ccco4)C(=O)N23)cc1 (stereo not drawn) | - | - | - | - | 79 | -
Cc1ccc2cccc(Oc3nnnn3-c3ccccc3)c2n1 | - | - | 95 | - | - | -
c1ccc(C2Nc3ccccc3-c3nc4ccccc4n32)cc1 (stereo not drawn) | - | - | - | - | 71 | -
COc1cc(/C=C(/C#N)c2nc3ccccc3[nH]2)ccc1Oc1ncccc1[N+](=O)[O-] | - | - | 62 | - | 66 | -
CCOC(=O)c1c(-c2ccc(OC)cc2)csc1NC(=O)CSc1ccccc1 | - | - | - | - | - | -4.8
Cc1nn(Cc2ccc(Cl)cc2)c(C)c1NC(=O)CSc1nc2c(c(C(F)(F)F)n1)CCc1ccccc1-2 | - | - | - | - | 72 | -3.9
Cc1ccc(CSc2nc3c(c(=O)[nH]c(=O)n3C)n2CCC(C)C)cc1 | . | - | 61.1 | - | 74.7 | -
COc1ccccc1C(=O)Nc1ccc(N2CCCCC2)cc1 | - | 3.8 | - | - | - | -
CN1CCN(C(=S)c2ccc(OCC(=O)Nc3cccc(C(F)(F)F)c3)cc2)CC1 | - | . | . | . | . | -
CC(C)(C)NC(=O)CN(Cc1cccs1)C(=O)CCC(=O)Nc1nccs1 | - | - | - | - | - | -
CCc1cc(/C(Cc2cscn2)=N\O)c(O)cc1O | - | - | - | - | - | -
Cc1occc1C(=O)Nc1cccc(C(F)(F)F)c1 | - | . | . | . | . | -
COc1ccccc1N(CC(=O)Nc1ccc(F)c(F)c1)S(C)(=O)=O | - | - | 87.5 | - | 66.3 | -
CC(Sc1nnc(-c2ccc(O)cc2)o1)C(=O)Nc1cccc2ccccc12 (stereo not drawn) | - | - | 72.0 | - | - | -
CCn1c(CCNC(=O)c2cccs2)n[nH]c1=S | - | . | . | . | . | .
Cc1cc(C)c(S(=O)(=O)Nc2ccc(OCC(=O)O)cc2)c(C)c1 | . | - | - | - | - | -
O=C(CO/N=C/c1cccc([N+](=O)[O-])c1)Nc1ccc2ccccc2c1 | - | - | - | - | 88 | -
CSc1nnc2n(Cc3ccccc3)c(=O)c3c4c(sc3n12)COC(C(C)C)C4 (stereo not drawn) | . | - | - | - | - | .
Cn1c(=O)c2c(nc(N/N=C/c3ccc(OC(=O)c4ccco4)cc3)n2Cc2ccccc2Cl)n(C)c1=O | - | . | . | . | . | .
SMILES | PTK2B oligo ant | CYP2C9 activ | CYP2C19 inh | CYP2C19 activ | CYP2C9 inh | Cav32 inh
CCCCCC(C)n1[nH]c(=O)cc1N (stereo not drawn) | - | - | - | - | - | -
COc1ccccc1N1CCN(C(=O)Nc2cccc(Cl)c2)CC1 | - | - | - | - | - | -
CC(C)(C)NC(=O)CN(C(=O)CS(=O)CC(=O)Nc1ccc(F)cc1)c1ccccc1 (stereo not drawn) | - | - | - | - | 71.2 | -
O=C(CSc1nnnn1-c1ccc2c(c1)OCO2)NCc1cccs1 | - | - | - | - | - | -
O=C(CSc1nnc(Cn2nnc3ccccc32)o1)Nc1cccc(Cl)c1 | - | - | - | - | - | -
CCC(NC(=O)OC(C)(C)C)C(=O)Oc1ccc2c3c(c(=O)oc2c1)CCC3 (stereo not drawn) | - | - | - | - | - | -
CC(C)OCCCn1c(=N)c(C(N)=S)cc2c(=O)n3ccccc3nc21 | - | - | 79.2 | - | - | -
O=C(COC(=O)C12CC3CC(CC(C3)C1)C2)NC12CC3CC(CC(C3)C1)C2 | - | - | - | - | - | -
CC1(C)CC(=O)C(C=NCCN2CCN(C(=O)C34CC5CC(CC(C5)C3)C4)CC2)=C(O)C1 | - | - | - | - | - | -
O=S(=O)(Nc1ccc2oc(-c3ccccc3)nc2c1)c1ccccc1 | - | - | 92.6 | - | 93.5 | -
CCOC(=O)c1c(-c2cccs2)csc1NC(=O)CC(C)C | - | - | - | - | - | -
O=C(Nc1ccc(Br)c(Cl)c1)c1ccco1 | - | - | 66 | - | - | -
Cc1ccc2oc(=O)n(CC(=O)O)c2c1 | . | - | - | - | - | -
CCC(=O)N1CCc2cc(S(=O)(=O)NC(Cc3ccccc3)C(=O)NC3CCCCC3C)ccc21 (stereo not drawn) | - | - | - | - | - | -
O=C(CCC1COc2ccccc2O1)Nc1ccc(Cl)cn1 (stereo not drawn) | - | - | 75 | - | - | -5.9
Cn1nnc(-c2ccc(OCc3ccccc3F)cc2)n1 | - | - | 66 | - | - | -
CC(C)(C)C1CCC2(CC1)CC(=O)c1ccccc1O2 (stereo not drawn) | . | . | . | . | . | -
O=C(CN1CCN(c2cccc(C(F)(F)F)c2)CC1)Nc1cccc(C(F)(F)F)c1 | - | - | - | - | 58 | -5.5
CCOC(=O)C1=C(C)NC2=C(C(=O)CCC2)C1c1cccs1 (stereo not drawn) | - | - | 73.7 | - | 64.5 | .
O=C1CC(c2ccccc2)CC(O)=C1C=NC1CCCC1 (stereo not drawn) | - | - | 79.0 | - | - | -
CSc1nc2ccc(S(=O)(=O)N3CCOCC3)cc2s1 | - | - | 100 | - | 63 | -
O=C(NCc1ccccc1F)C1CCCN(C(=O)NC2CCCCC2)C1 (stereo not drawn) | - | - | - | - | - | -
COc1cc2c(cc1OC)C(c1ccc(-c3cc(Cl)ccc3Cl)o1)=NCC2 | - | - | 73 | - | 89 | -
COC(=O)c1cc(OC)c(OC)cc1NC(=O)Cn1nnc(-c2ccccc2Cl)n1 | - | - | - | - | - | -
Cc1ccc(S(=O)(=O)N(Cc2ccccc2)c2ccccc2C(=O)NCc2ccco2)cc1 | - | - | - | - | 99.0 | -
CCCc1nc2ccccc2c(C(=O)OCC(=O)Nc2ccc(S(=O)(=O)N3CCOCC3)cc2)c1CC | -4.55 | - | - | - | 75.5 | -
COc1cc(C(=O)Nc2nc3ccc(S(=O)(=O)N4CCOCC4)cc3s2)cc(OC)c1OC | - | - | 54 | - | 79 | -
O=C(NCCCn1ccnc1)C1c2ccccc2Oc2ccccc21 | - | - | 100 | - | 98 | -
O=C(Nc1cccc2ccccc12)N1CCN(c2ccccc2)CC1 | -3.82 | - | - | - | - | -
